# Experimental data from PubChem BioAssay AID686996 (Broad Institute, 2013).
# Where “and” joins values, the source holds several entries; their conditions need not be identical. Equal entries are not always repeated. The whole screen tested about 350,000 compounds, of which about 1,900 (0.54%) were called active. The sample holds actives, similar compounds and a random draw of the others, so the mix is not that of the screen.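 The calls were made as follows: active = mean inhibition across replicates at least about 35%, with every replicate also reaching that limit (limit read from the data); inconclusive = only one of the two criteria met; inactive = neither criterion met.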 Some structures have more than one record in an assay (separate samples or runs), and their calls can disagree.
# Target: Caspase-6 (Homo sapiens) (UniProt P55212)
# Test: human caspase-6 inhibitors, primary screen, biochemical, VEID-R110 fluorescence, single point, set 2 (AID 686996);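 also: 0% = median of neutral control wells and 100% = no fluorescence left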
# Conditions: purified caspase-6, Z-VEID-R110 cleavage fluorescence; at 12.5 µM; stronger effect = higher value
# Sequence of Caspase-6 (Homo sapiens) (P55212 24-179 limits assumed): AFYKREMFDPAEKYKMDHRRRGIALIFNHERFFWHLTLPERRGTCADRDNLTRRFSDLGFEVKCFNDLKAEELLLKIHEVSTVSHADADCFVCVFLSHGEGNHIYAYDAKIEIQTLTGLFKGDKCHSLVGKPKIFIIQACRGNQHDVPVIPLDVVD
# Sequence of Caspase-6 (Homo sapiens) (P55212 194-293 limits assumed): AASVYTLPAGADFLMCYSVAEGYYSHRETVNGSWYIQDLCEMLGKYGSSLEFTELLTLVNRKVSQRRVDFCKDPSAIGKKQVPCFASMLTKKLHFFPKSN
row,SMILES,inhibition
1,C[C@H](CO)N1C[C@H](C)[C@H](CN(C)Cc2ccc(C(=O)O)cc2)Oc2ncc(-c3ccccc3)cc2C1=O,-1.47% (inactive)
2,Cc1n[nH]c(=O)nc1N/N=C/c1cccs1,0.991% (inactive)
3,Cc1ccc(S(=O)(=O)N[C@@H]2CC[C@H](CCn3cc(C4(O)CCCC4)nn3)O[C@H]2CO)cc1,-2.61% (inactive)
4,COc1ccc(-c2cc(C(=O)NC(Cc3c[nH]c4ccccc34)C(=O)O)c(C)o2)cc1OC (stereo not drawn),50.7% (active)
5,CCOC(=O)c1ccc(NC(=O)Cc2cccs2)cc1,0.303% (inactive)
6,O=C(Nc1ccccc1C(=O)Nc1ccncc1)c1ccc([N+](=O)[O-])cc1,-0.84% (inactive)
7,Cc1ccc(S(=O)(=O)Nc2ccc3c(c2)C(=O)N(C)[C@H]2CC[C@H](CC(=O)O)O[C@H]2CO3)cc1,0.009% (inactive)
8,COCCNC(=O)CSc1nc(N)c(NC(=O)c2ccco2)c(=O)[nH]1,2.38% (inactive)
9,Cc1ccc(NC(=O)OCCNC(=O)c2ccncc2)cc1,2.78% (inactive)
10,O=C(N[C@H]1CC[C@H](CCNS(=O)(=O)c2ccc(F)cc2)O[C@H]1CO)C1CCCC1,2.12% (inactive)
11,COc1cccc(/C=C2\SC(=S)N(CCCC(=O)N3CCOCC3)C2=O)c1,-1.77% (inactive)
12,Clc1ccccc1Nc1nc(NCc2cccs2)nc2ccsc12,-2.77% (inactive)
13,C[C@H](CO)N1C[C@H](C)[C@H](CN(C)Cc2ccc(C(F)(F)F)cc2)Oc2ccc(NC(=O)CCCCCC(=O)Nc3ccccc3N)cc2CC1=O,1.34% (inactive)
14,C[C@H](CO)N1C[C@H](C)[C@H](CN(C)Cc2ccncc2)Oc2ccc(N(C)C)cc2C1=O,2.63% (inactive)
15,COc1ccccc1-c1nnc(NC(=O)c2cccc(N3C(=O)CCC3=O)c2)o1,6.24% (inactive)
16,CS(=O)(=O)c1ccc2c(c1)SC1=NC(=O)/C(=C/c3ccco3)C(=N)N12,56.4% (active)
17,CNS(=O)(=O)c1cccc(C(=O)OCC(=O)N2c3ccccc3NC(=O)C2(C)C)c1,35.9% (active)
18,CCOc1ccc(CCN2C(=O)c3cccnc3C2=O)cc1OCC,3.27% (inactive)
19,CCOC(=O)C1=C(C(=O)OCC)C2N(Cc3ccc(C#N)cc3)c3ccccc3[C@@]23C[C@@H](C(=O)OC)N(S(=O)(=O)c2ccc(F)cc2)C3=N1 (stereo partly drawn),-0.093% (inactive)
20,O=C(NNC(=O)c1cc(S(=O)(=O)N2CCCCC2)ccc1Cl)c1ccccc1O,0.767% (inactive)
21,O=C(O)CCC(=O)NCc1ccc2[nH]c3c(c2c1)CCCC3,41.9% (active)
22,CC1(C(=O)Nc2ccc3c(c2)OCCO3)CN(S(C)(=O)=O)CC(=O)N1Cc1cccc(F)c1 (stereo not drawn),1.36% (inactive)

row,SMILES,inhibition
1,CCC(=O)N1[C@H](C(=O)NC2CCC2)[C@@H](CO)[C@@H]2Cn3c(cccc3=O)[C@@H]21,0.371% (inactive)
2,CC(C)(C)S(=O)N1Cc2cc(C(=O)NCCCN3CCOCC3)nc(-c3cccc(-c4cc5ccccc5o4)c3)c2[C@H]1CCO (stereo partly drawn),-2.64% (inactive)
3,O=C(C[C@@H]1CC[C@H]2[C@@H](COC[C@H](O)CN2C(=O)Nc2ccccc2)O1)NCCc1ccncc1,2.19% (inactive)
4,CO/N=C(\C(=O)N[C@@H]1C(=O)N2C(C(=O)O)=C(COC(C)=O)CS[C@H]12)c1csc(N)n1 (stereo in doubt),13.9% (inactive) and 5.09% (inactive) and 37.7% (active)
5,C[C@@H]1CN([C@@H](C)CO)C(=O)c2cc(NS(=O)(=O)c3ccc(Cl)cc3)ccc2O[C@H]1CN(C)S(=O)(=O)c1cn(C)cn1,-0.705% (inactive)
6,CCCN1C[C@@H](C)[C@@H](OC)CN(C)C(=O)c2cc(NC(=O)NC3CCCCC3)ccc2OC[C@H]1C,0.443% (inactive)
7,O=S(=O)(N[C@H]1CC[C@@H](CCNS(=O)(=O)c2ccccc2Cl)O[C@@H]1CO)c1ccccc1,1.46% (inactive)
8,O=C(C[C@@H]1CC[C@@H]2[C@H](COC[C@H](O)CN2S(=O)(=O)c2ccccc2F)O1)NCc1ccccc1F,4.05% (inactive)
9,Cc1cc(C)c(S(=O)(=O)NN=C2c3ccccc3[C@H]3Cc4csc[n+]4[C@@H]23)c(C)c1,85.1% (active)
10,CCOC(CNC(=O)C1CCN(S(=O)(=O)c2ccc3nc4c(c(C(=O)O)c3c2)CC(C)CC4)CC1)OCC (stereo not drawn),33.4% (inactive)
11,COc1ccc(C=Nc2cccc3ncccc23)cc1,44.7% (active)
12,COc1ccccc1NC(=O)N1C[C@H](O)COC[C@H]2O[C@H](CC(=O)NCCc3ccccc3)CC[C@@H]21,1.79% (inactive)
13,O=C(COC(=O)c1ccccc1O)NCc1ccco1,38.4% (active)
14,O=C1C=CCCN1C(=O)/C=C/c1ccc(F)cc1,6.28% (inactive)
15,COc1ccc(S(=O)(=O)Nc2cccc3c2O[C@H](CN(C)Cc2ccc4c(c2)OCO4)[C@H](C)CN([C@@H](C)CO)C3=O)cc1,0.634% (inactive)
16,O=C(Nc1cccc(F)c1)c1cc(-c2ccco2)nc2ccccc12,-7.91% (inactive)
17,CCOc1cc(C(=O)O)ccc1OCCOc1ccccc1,35.6% (active)
18,COc1ccc2c3c(n(C)c2c1)[C@@H](CO)N(C)CC31CN(CC2CC2)C1,-5.67% (inactive)
19,CN(C)C(=O)c1ccc(-c2ccccc2[C@H]2[C@@H](CO)N(C(=O)C3CCCCC3)[C@H]2C#N)cc1,-0.604% (inactive)
20,O=C(CCN1C(=O)c2ccccc2C1=O)Nc1cccc(F)c1,-0.612% (inactive)
21,Cc1ccc(S(=O)(=O)N/N=C(\c2ccccc2)C2CC2)cc1,8.02% (inactive)
